Source: PubChem BioAssay AID1159580 (chemical genetic matrix, 2015)
Screen size: about 5,500 compounds; about 2,000 (36%) were called active. Inconclusive results (about 18%) are left out. No stated cut-off is given here; in the data, active means normalized growth mostly below about 0.91 (no sharp cut-off); inconclusive means no clear call, values can overlap the other calls; inactive means mostly above about 0.92. The list shows a part of the results.

Assay: chemical genetic growth profiling, strain panel (AID 1159580);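 further: tested at 20 µM; growth read once vehicle control cultures reached saturation at 30 °C; 1 = growth at the plate median or of vehicle wells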
Details: growth OD

Measured: normalized growth

C[C@@H]1O[C@@H](O[C@H]2[C@@H](Oc3cc(O)c4c(c3)O[C@H](c3ccc(O)cc3)CC4=O)O[C@H](CO)[C@@H](O)[C@@H]2O)[C@H](O)[C@H](O)[C@H]1O
inactive: S. cerevisiae deletion strains, locus YJR075W, strain HOC1, stronger effect = lower value 0.996 | S. cerevisiae deletion strains, locus YKL009W, strain mrt4, stronger effect = lower value 0.997 | S. cerevisiae deletion strains, locus YKL068W, stronger effect = lower value 1 | S. cerevisiae deletion strains, locus YKL085W, strain MDH1 (second series), stronger effect = lower value 0.996 | S. cerevisiae deletion strains, locus YKL085W, strain MDH1, stronger effect = lower value 0.996 | S. cerevisiae deletion strains, locus YKL160W, strain elf1, stronger effect = lower value 0.971 | S. cerevisiae deletion strains, locus YKL190W, strain CNB1, stronger effect = lower value 1 | S. cerevisiae deletion strains, locus YKR001C, strain vps1, stronger effect = lower value 1.01 | S. cerevisiae deletion strains, locus YKR026C, strain gcn3, stronger effect = lower value 0.996 | S. cerevisiae deletion strains, locus YKR091W, strain srl3, stronger effect = lower value 0.969 | S. cerevisiae deletion strains, locus YLL001W, strain dnm1, stronger effect = lower value 0.952 | S. cerevisiae deletion strains, locus YLL026W, stronger effect = lower value 0.974 | S. cerevisiae deletion strains, locus YLL041C, strain sdh2, stronger effect = lower value 0.983 | S. cerevisiae deletion strains, locus YLR027C, strain aat2, stronger effect = lower value 0.967 | S. cerevisiae deletion strains, locus YLR039C, strain RIC1, stronger effect = lower value 0.97 | S. cerevisiae deletion strains, locus YLR058C, strain SHM2, stronger effect = lower value 0.977 | S. cerevisiae deletion strains, locus YLR102C, strain apc9, stronger effect = lower value 1 | S. cerevisiae deletion strains, locus YLR113W, strain HOG1, stronger effect = lower value 0.969 | S. cerevisiae deletion strains, locus YLR221C, strain rsa3, stronger effect = lower value 0.957 | S. cerevisiae deletion strains, locus YLR258W, strain gsy2, stronger effect = lower value 0.981 | S. cerevisiae deletion strains, locus YLR262C, strain YPT6 (second series), stronger effect = lower value 0.979 | S. cerevisiae deletion strains, locus YLR262C, strain YPT6, stronger effect = lower value 0.969 | S. cerevisiae deletion strains, locus YLR268W, strain sec22, stronger effect = lower value 1.01 | S. cerevisiae deletion strains, locus YLR320W, strain mms22, stronger effect = lower value 0.969 | S. cerevisiae deletion strains, locus YLR330W, strain CHS5, stronger effect = lower value 0.99 | S. cerevisiae deletion strains, locus YLR342W, strain FKS1 (second series), stronger effect = lower value 1.03 | S. cerevisiae deletion strains, locus YLR342W, strain FKS1, stronger effect = lower value 0.98 | S. cerevisiae deletion strains, locus YLR357W, strain rsc2, stronger effect = lower value 0.956 | S. cerevisiae deletion strains, locus YLR370C, strain arc18, stronger effect = lower value 0.981 | S. cerevisiae deletion strains, locus YLR371W, strain rom2, stronger effect = lower value 0.997 | S. cerevisiae deletion strains, locus YLR384C, strain iki3, stronger effect = lower value 0.963 | S. cerevisiae deletion strains, locus YLR418C, strain cdc73, stronger effect = lower value 1.03 | S. cerevisiae deletion strains, locus YML016C, strain PPZ1, stronger effect = lower value 0.984 | S. cerevisiae deletion strains, locus YML032C, strain rad52, stronger effect = lower value 0.996 | S. cerevisiae deletion strains, locus YML120C, strain ndi1, stronger effect = lower value 0.953 | S. cerevisiae deletion strains, locus YML124C, strain tub3, stronger effect = lower value 0.993 | S. cerevisiae deletion strains, locus YMR058W, strain fet3, stronger effect = lower value 0.972 | S. cerevisiae deletion strains, locus YMR078C, strain ctf18, stronger effect = lower value 0.993 | S. cerevisiae deletion strains, locus YMR125W, strain sto1, stronger effect = lower value 0.941 | S. cerevisiae deletion strains, locus YMR129W, stronger effect = lower value 0.974 | S. cerevisiae deletion strains, locus YMR205C, strain PFK2, stronger effect = lower value 0.962 | S. cerevisiae deletion strains, locus YMR223W, strain ubp8, stronger effect = lower value 0.991 | S. cerevisiae deletion strains, locus YMR231W, strain pep5, stronger effect = lower value 0.983 | S. cerevisiae deletion strains, locus YMR263W, strain SAP30, stronger effect = lower value 0.987 | S. cerevisiae deletion strains, locus YMR307W, strain GAS1, stronger effect = lower value 1.04 | S. cerevisiae deletion strains, locus YNL067W, strain RPL9B, stronger effect = lower value 1 | S. cerevisiae deletion strains, locus YNL071W, strain lat1, stronger effect = lower value 0.979 | S. cerevisiae deletion strains, locus YNL128W, strain TEP1, stronger effect = lower value 0.975 | S. cerevisiae deletion strains, locus YNL153C, strain GIM3, stronger effect = lower value 0.981 | S. cerevisiae deletion strains, locus YNL183C, strain NPR1, stronger effect = lower value 0.92 | S. cerevisiae deletion strains, locus YNL209W, strain ssb2, stronger effect = lower value 0.971 | S. cerevisiae deletion strains, locus YNL233W, strain BNI4, stronger effect = lower value 0.991 | S. cerevisiae deletion strains, locus YNL248C, strain rpa49, stronger effect = lower value 0.977 | S. cerevisiae deletion strains, locus YNL250W, strain rad50, stronger effect = lower value 0.982 | S. cerevisiae deletion strains, locus YNL271C, strain bni1, stronger effect = lower value 0.999 | S. cerevisiae deletion strains, locus YNL298W, strain CLA4, stronger effect = lower value 1 | S. cerevisiae deletion strains, locus YNL307C, strain MCK1, stronger effect = lower value 1 | S. cerevisiae deletion strains, locus YNL322C, strain KRE1 (second series), stronger effect = lower value 0.951 | S. cerevisiae deletion strains, locus YNL322C, strain KRE1, stronger effect = lower value 0.987 | S. cerevisiae deletion strains, locus YNR049C, strain mso1, stronger effect = lower value 0.961 | S. cerevisiae deletion strains, locus YNR052C, strain pop2, stronger effect = lower value 0.998 | S. cerevisiae deletion strains, locus YOL006C, strain TOP1, stronger effect = lower value 0.962 | S. cerevisiae deletion strains, locus YOL012C, strain htz1 1.14 | S. cerevisiae deletion strains, locus YOL147C, strain pex11, stronger effect = lower value 1 | S. cerevisiae deletion strains, locus YOR001W, strain rrp6, stronger effect = lower value 0.998 | S. cerevisiae deletion strains, locus YOR061W, strain CKA2, stronger effect = lower value 0.967 | S. cerevisiae deletion strains, locus YOR069W, strain VPS5, stronger effect = lower value 0.99 | S. cerevisiae deletion strains, locus YOR070C, strain gyp1, stronger effect = lower value 0.981 | S. cerevisiae deletion strains, locus YOR080W, strain dia2, stronger effect = lower value 0.967 | S. cerevisiae deletion strains, locus YOR083W, strain WHI5, stronger effect = lower value 0.947 | S. cerevisiae deletion strains, locus YOR106W, strain vam3, stronger effect = lower value 0.954 | S. cerevisiae deletion strains, locus YOR136W, strain idh2, stronger effect = lower value 0.999 | S. cerevisiae deletion strains, locus YOR144C, strain elg1, stronger effect = lower value 1 | S. cerevisiae deletion strains, locus YOR184W, strain ser1, stronger effect = lower value 0.991 | S. cerevisiae deletion strains, locus YOR231W, strain MKK1, stronger effect = lower value 0.98 | S. cerevisiae deletion strains, locus YOR265W, strain rbl2, stronger effect = lower value 0.983 | S. cerevisiae deletion strains, locus YOR270C, strain vph1, stronger effect = lower value 0.915 | S. cerevisiae deletion strains, locus YOR290C, strain snf2, stronger effect = lower value 0.919 | S. cerevisiae deletion strains, locus YOR316C, strain cot1, stronger effect = lower value 0.992 | S. cerevisiae deletion strains, locus YPL051W, strain arl3, stronger effect = lower value 0.987 | S. cerevisiae deletion strains, locus YPL055C, strain LGE1, stronger effect = lower value 0.973 | S. cerevisiae deletion strains, locus YPL078C, strain atp4, stronger effect = lower value 0.968 | S. cerevisiae deletion strains, locus YPL106C, strain sse1, stronger effect = lower value 0.942 | S. cerevisiae deletion strains, locus YPL240C, strain hsp82, stronger effect = lower value 0.973 | S. cerevisiae deletion strains, locus YPL241C, strain CIN2, stronger effect = lower value 0.991 | S. cerevisiae deletion strains, locus YPL256C, strain CLN2, stronger effect = lower value 0.998 | S. cerevisiae deletion strains, locus YPR119W, strain clb2, stronger effect = lower value 1 | S. cerevisiae deletion strains, locus YPR141C, strain kar3, stronger effect = lower value 0.992 | S. cerevisiae deletion strains, locus YPR163C, strain tif3, stronger effect = lower value 1 | S. cerevisiae deletion strains, locus YPR167C, strain met16, stronger effect = lower value 0.998 | S. cerevisiae deletion strains, strain wtn01, stronger effect = lower value 0.997 | S. cerevisiae strains, strain wild type, stronger effect = lower value 0.98
